From PubChem BioAssay AID1159580 (chemical genetic matrix, 2015)
Screen size: about 5,500 compounds; about 2,000 (36%) were called active. Roughly 18% stayed inconclusive and do not appear here. Cut-off read from the data, not from the text of the source: active = normalized growth mostly below about 0.91 (no sharp cut-off); inconclusive = no clear call, values can overlap the other calls; inactive = mostly above about 0.92. The list shows a part of the results.

Assay: chemical genetic growth profiling, strain panel (AID 1159580);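 note: tested at 20 µM; growth read once vehicle control cultures reached saturation at 30 °C; 1 = growth at the plate median or of vehicle wells; lower values mean less growth of the strain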
Conditions: S. cerevisiae deletion strains, growth OD
[1] = locus YAL013W, strain DEP1, active compounds read low
[2] = locus YBR229C, strain ROT2, active compounds read low
[3] = locus YDL101C, strain DUN1, active compounds read low
[4] = locus YDR150W, strain NUM1, active compounds read low
[5] = locus YEL061C, strain CIN8, active compounds read low
[6] = locus YGR078C, strain PAC10, active compounds read low
[7] = locus YHR030C, strain SLT2, active compounds read low
[8] = locus YHR087W, strain rtc3, active compounds read low
[9] = locus YJR043C, strain POL32, active compounds read low
[10] = locus YJR075W, strain HOC1, active compounds read low
[11] = locus YKL190W, strain CNB1, active compounds read low
[12] = locus YLR039C, strain RIC1, active compounds read low
[13] = locus YLR058C, strain SHM2 (second series), active compounds read low
[14] = locus YLR085C, strain ARP6, active compounds read low
[15] = locus YLR262C, strain YPT6, active compounds read low
[16] = locus YML094W, strain GIM5, active compounds read low
[17] = locus YMR219W, strain ESC1, active compounds read low
[18] = locus YNL153C, strain GIM3, active compounds read low
[19] = locus YNL298W, strain CLA4 (second series), active compounds read low
[20] = locus YNL322C, strain KRE1, active compounds read low
[21] = locus YNR030W, strain Alg12, active compounds read low
[22] = locus YPL055C, strain LGE1, active compounds read low
[23] = locus YPL241C, strain CIN2, active compounds read low
[24] = locus YPR135W, strain CTF4, active compounds read low

Measured: normalized growth

Cc1ccc(N=Nc2c(C)[nH]n(C)c2=O)cc1
active: [1] 0.931 | [2] 0.921 | locus YDL134C, strain PPH21, active compounds read low 0.886 | [5] 0.839 | [7] 0.433 | [9] 0.896 | [12] 0.332 | [14] 0.407 | [15] 0.352 | [16] 0.822 | [23] 0.82 | [24] 0.431
inactive: [3] 0.918 | [4] 0.92 | [6] 0.959 | [8] 0.974 | [10] 0.969 | [11] 0.946 | [13] 0.955 | [17] 0.964 | [18] 0.945 | [19] 0.87 | [20] 0.991 | [21] 0.897 | [22] 0.847

Cc1[nH]n(C)c(=O)c1N=Nc1ccc(Cl)cc1
inactive: [4] 0.835 | locus YGR229C, strain SMI1, active compounds read low 0.979 | [8] 0.926 | [9] 0.945 | [10] 0.912 | locus YNL128W, strain TEP1, active compounds read low 0.965 | [20] 0.96 | [22] 0.78
active: [1] 0.892 | [2] 0.886 | locus YCL061C, strain MRC1, active compounds read low 0.864 | [3] 0.82 | [5] 0.598 | [6] 0.906 | [7] 0.143 | locus YJL187C, strain SWE1, active compounds read low 0.875 | [11] 0.915 | [12] 0.342 | [13] 0.912 | [14] 0.115 | [15] 0.393 | [16] 0.764 | [17] 0.924 | [18] 0.894 | [19] 0.689 | [21] 0.881 | [23] 0.753 | [24] 0.242
